High-throughput results: PubChem, Sanford-Burnham Center for Chemical Genomics
A selection: hits, their analogues and other compounds. The true share with any hit is near 4%.
TWEAK Fn14 block – blocks TWEAK-Fn14 interaction in a reporter cell assay; TWEAK-stimulated Fn14 reporter cells, luciferase luminescence, 8 h; inhibition, % at 10 µM; actives 2% (n = 360,000); in the data active = inhibition above about 50%
CF NFkB inh – blocks PAF-induced NF-kB reporter in cystic fibrosis cells. KKLEB NF-kB-GFP reporter, GFP fluorescence overnight. inhibition, % at 5 µM. actives 0.86% (n = 360,000). AID 588850;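 active = at least 50% inhibition at 5 µM, scaled per plate between neutral and stimulator controls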;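 also: PAF is a Pseudomonas aeruginosa culture filtrate used as stimulus; plate controls were PAF-stimulated DMSO wells for no effect and unstimulated DMSO wells for full effect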
Peg3 prom inh – inhibitors of Peg3 promoter. inhibition, % at 20 µM. HeLa PEG-Prom luciferase reporter, luminescence, overnight. actives 1.7% (n = 360,000);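 active = inhibition of at least 50% at 20 µM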
HIF-2a inh – blocks HIF-2a reporter activity | actives 0.72% (n = 360,000) | AID 624352 | 786-0 RCC cells HIF-2a reporter, luciferase luminescence, overnight | inhibition, % at 18.8 µM;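 active = inhibition of the luminescence signal of 40% or more relative to plate controls, in a single-dose primary screen at 18.75 µM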
TROY NFkB inh – inhibitors of TROY-dependent NF-kB signaling. Q293 LMP1-TROYcd NF-kB luciferase reporter, 4 h. inhibition, % at 10 µM. actives 0.98% (n = 360,000);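 active = compounds whose plate-normalised and pattern-corrected inhibition of the luciferase reporter signal at the single screening dose is 50% or more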
KKLEB tox – CF airway cell cytotoxicity counter-screen | actives 0.36% (n = 360,000) | AID 602141 | activity change (cytotoxicity), % at 5 µM | KKLEB CF airway cells viability, ATPlite luminescence, overnight; hits give low values; cells stimulated with P. aeruginosa culture filtrate;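 active = corrected activity change at or below -50% at 5 µM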
An asterisk follows results filed as active; . = no result given; ! = a repeat was not active.

SMILES	TWEAK Fn14 block	CF NFkB inh	Peg3 prom inh	HIF-2a inh	TROY NFkB inh	KKLEB tox
CCOC(=O)N1CCN(S(=O)(=O)c2ccc(Cl)cc2)CC1	14	-18	12	-4	0	2
CN1CCN(C(=O)CCCN2C(=O)/C(=C/c3ccccc3)SC2=S)CC1	-13	11	25	28	-15	-6
O=C(CSc1nnc(-c2cccnc2)s1)Nc1ccnc2ccccc12	61*	27	11	18	32	-13
Cc1ccccc1NS(=O)(=O)c1ccc2c(c1)CCC(=O)N2	3	-32	2	1	-7	-11
COc1ccc(N=N/C(=C\O)C(=O)c2cccs2)cc1	69*	76*	1	-76	9	-50
CCN1CCN(Cc2nc3cc(NC(=O)COc4ccc([N+](=O)[O-])cc4)ccc3n2C)CC1	-8	-9	-6	3	9	-1
Clc1ccc(-c2csc3ncnc(Cl)c23)cc1	-14	25	4	-35	6	-14
CCCCN(CC)c1nc(-c2ccncc2)nc2ccccc12	57*	34	32	25	26	-14
CC1(C)OC(=O)C=C[C@]2(C)[C@H]3CC[C@@]4(C)[C@H](c5ccoc5)OC(=O)[C@H]5O[C@]54[C@]3(C)C(=O)C[C@@H]12	8	-13	2	11	-12	9
O=C(Cc1ccc(F)cc1)N[C@@H]1c2ccccc2CC[C@H]1OCc1ccccc1	15	-9	9	10	-5	14
COc1ccccc1Cn1c(=S)[nH]c2cc(C(=O)NCC(OC)OC)ccc2c1=O	9	4	21	10	10	4
CCOC(=O)c1c(CN2CCNCC2)nc2ccc(Cl)cc2c1-c1ccccc1	15	44	106*	-43	10	1
CCN=C1S/C(=C\c2cc(OCC)c(O)cc2Br)C(=O)N1CC	23	47	51*	15	29	-29
COc1ccccc1N1CCN(CCCNC(=O)C2CCCN(c3ncnc4c3nc3n4CCCCC3)C2)CC1 (stereo not given)	-7	4	15	13	-6	-11
COc1ccc(NC(=O)Cc2coc3cc(C)c(C(C)C)cc23)cc1S(=O)(=O)N1CCOCC1	53*	-4	23	5	28	3
O=C(O)C1C2C=CC(C2)C1C(=O)Nc1ccc2c(c1)OCCO2 (stereo not given)	65*	6	-89	13	52*	-5
COCC(C)n1c(-c2ccc3c(c2)NC(=O)CO3)csc1=Nc1ccc(OC(F)F)cc1 (stereo not given)	63*!	10	6	-13	52*!	-11
CC1(C(=O)NCc2ccccc2)CN(S(C)(=O)=O)CC(=O)N1CCCn1ccnc1 (stereo not given)	.	.	.	-8	.	.
CNc1ccc(Br)cc(C(=O)/C=C/c2cccc(Cl)c2Cl)c1=O	38	46	106*	13	7	-20
CC1(C(=O)NS(=O)(=O)c2ccccc2Cl)CCN1C(=O)c1ccccc1CCc1ccccc1 (stereo not given)	-15	-12	-7	12	-9	2
c1ccc2c(c1)Nc1cc3ccccc3cc1S2	-21	-1	-149	-143	-43	10
CCOC(=O)c1cnn(C)c1NC(=O)c1ccc(Cl)cc1Cl	14	17	5	5	-6	1
CC(C)C[C@@H](CN1CCCC1CN1C(=S)NC[C@@H]1Cc1ccccc1)N1C[C@H](Cc2ccc(O)cc2)N(CC2CCCCC2)C1=S (stereo not given in full)	12	.	.	1	12	.
COc1ccc(N(C(=O)c2ccco2)C(C(=O)NC2CCCCC2)c2cccs2)cc1OC (stereo not given)	77*	0	11	13	.	-9
CCc1ccc2c(CC(=O)NNC(=O)c3ccncc3)coc2c1	-7	4	-5	6	-15	3
COc1cc(NC(=O)c2cc3ccccc3cc2O)c(OC)cc1Cl	67*	50*	-7	-82	45	-55*
O=C(Nc1ccccn1)c1cc(-c2cccnc2)nc2ccc(Br)cc12	35	-15	56*	1	-6	7
COc1ccccc1OCC(=O)/C=C1/N(C)c2ccccc2C1(C)C	17	-8	31	10	13	-5
CNC(=O)C1Cc2ccccc2CN1S(=O)(=O)c1cccs1 (stereo not given)	17	-10	51*	2	-1	3
